A short description of test [1]: qHTS assay to identify small molecule HDAC inhibitors (AID 1259364). Also: potency is read from the fitted curve at half-maximal effect.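 Also: wild-type HCT-116 cells with endogenous class I/II HDAC activity; nearly all actives have a fitted effect of over 45% in size.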 Put shortly: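 Screening used wild-type human colon HCT-116 cells incubated overnight, dosed with compounds for 2 hours, and assayed with a homogeneous luminogenic HDAC I/II reagent for 30 minutes at room temperature.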
(qHTS replaces the single test concentration by a dilution series.)

The nature of test [2]: qHTS assay to identify small molecule HDAC inhibitors - cell viability counter screen (AID 1259365). Also: series mostly up to about 92 µM; nearly all actives have a fitted effect of over 50% in size. Put shortly:
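Counter screen in wild-type HCT-116 cells: compounds dissolved in DMSO are pin-transferred onto overnight-plated cells and left 2hr at 37C. ATP-based CellTiter-Glo luminescence then measures viable cells.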

Test [3] in a line: qHTS assay to identify small molecule agonists of the sonic hedgehog signaling (Shh) pathway - cell viability counter screen (AID 1259366). Also: nearly all actives have a fitted effect of over 50% in size. Also: potency is read from the fitted curve at half-maximal effect. A digest of the protocol: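 Cells are plated at 2,000 per well and left 4hr at 37C, 5% CO2 before compound addition. After 23hr of treatment, CellTiter-Fluor reagent is added for 1hr at 37C and fluorescence is measured.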
The nature of test [4]: qHTS assay to identify small molecule agonists of the sonic hedgehog signaling (Shh) pathway (AID 1259368; calls by dose curve;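 also: NIH/3T3-derived 3T3Gli1-Luc cells carrying a stable Gli1-driven firefly luciferase reporter; series mostly up to about 92 µM; nearly all actives have a fitted effect of over 15% in size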). Put shortly:
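Hedgehog pathway agonism scored by increased firefly luciferase luminescence in 3T3Gli1-Luc cells treated 24 hr at 37 C; detection used a 30 min room-temperature reagent incubation.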

Test [5] can be described thus: qHTS assay to identify small molecule antagonists of the sonic hedgehog signaling (Shh) pathway (AID 1259369; calls by dose curve; also: nearly all actives have a fitted effect of over 45% in size; also: potency is read from the fitted curve at half-maximal effect). Put shortly:
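NIH/3T3 stable Gli1-Luc clone, 2,000 cells/well, 4hr settle; cpd + conditioned medium 24hr; Luc reagent 30min RT; luminescence.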

Test [6] has as its target Estrogen receptor beta (Homo sapiens) (UniProt Q92731). In words: qHTS assay to identify small molecule antagonists of the estrogen receptor beta (ER-beta) signaling pathway (AID 1259378; active = well fitted inhibition curve with a large enough effect in the signal ratio in the repeat runs, not every such curve was filed as active; the % refers to the signal ratio; also: potency is read from the fitted curve at half-maximal effect). Put shortly:
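ER-beta-UAS-bla HEK293T cells in 2% charcoal-stripped FBS medium treated with compound plus 1nM final 17-beta-estradiol for 16 hr at 37C. Beta-lactamase reporter read by FRET substrate fluorescence after 2 hours at room temperature.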

Test [7] can be described thus: qHTS assay to identify small molecule agonists of the androgen receptor (AR) signaling pathway in the presence of an antagonist - cell viability counter screen (AID 1259379). Also: nearly all actives have a fitted effect of over 25% in size. Also: potency is read from the fitted curve at half-maximal effect. A digest of the protocol:
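MDA-kb2 viability measured by CellTiter-Fluor fluorescence in the same wells as the luciferase signal; nilutamide 3.0uM final; 15-point compound titration; 16 hr at 37C.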

Test [8] can be described thus: qHTS assay to identify small molecule agonists of the estrogen receptor beta (ER-beta) signaling pathway - cell viability counter screen (AID 1259380). Also: nearly all actives have a fitted effect of over 30% in size. Put shortly:
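Measured: luminescence from CellTiter-Glo after 30 min at room temperature, added to wells already read for the LiveBLAzer FRET reporter (2 hr substrate); ER-beta-UAS-bla HEK293T cells had 16 hr compound treatment at 37C, 5% CO2.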

Test [9] addresses Estrogen receptor beta (Homo sapiens) (UniProt Q92731). In words: qHTS assay to identify small molecule agonists of the estrogen receptor beta (ER-beta) signaling pathway (AID 1259377; active = well fitted activation curve with a large enough effect in the signal ratio in the repeat runs, not every such curve was filed as active; the % refers to the signal ratio). Put shortly:
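Agonist mode cell assay in GripTite HEK293T cells expressing an ER-beta fusion that drives beta-lactamase from an Upstream Activator Sequence; 16 hr compound exposure at 37C, then 2 h LiveBLAzer B/G FRET substrate at room temperature, fluorescence read-out.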

Structures are written as SMILES. “And” between values parts separate entries of the source, which are not always exact repeats. Equal values may be shown once. Results filed as inconclusive are left out. A structure can be active in one record and inactive in another. The source made the active and inactive calls. Unless noted, calls follow the shape of the dose curve; as a rule, active = well fitted curve in the direction sought with a large enough effect in the repeat runs; inconclusive = weak or mixed curves; inactive = no such curve, though single readings can be large; an effect the other way counts as inactive or inconclusive.

Estrogen receptor beta (Homo sapiens), sequence (Q92731 whole entry, looked up, the tested form may be a part): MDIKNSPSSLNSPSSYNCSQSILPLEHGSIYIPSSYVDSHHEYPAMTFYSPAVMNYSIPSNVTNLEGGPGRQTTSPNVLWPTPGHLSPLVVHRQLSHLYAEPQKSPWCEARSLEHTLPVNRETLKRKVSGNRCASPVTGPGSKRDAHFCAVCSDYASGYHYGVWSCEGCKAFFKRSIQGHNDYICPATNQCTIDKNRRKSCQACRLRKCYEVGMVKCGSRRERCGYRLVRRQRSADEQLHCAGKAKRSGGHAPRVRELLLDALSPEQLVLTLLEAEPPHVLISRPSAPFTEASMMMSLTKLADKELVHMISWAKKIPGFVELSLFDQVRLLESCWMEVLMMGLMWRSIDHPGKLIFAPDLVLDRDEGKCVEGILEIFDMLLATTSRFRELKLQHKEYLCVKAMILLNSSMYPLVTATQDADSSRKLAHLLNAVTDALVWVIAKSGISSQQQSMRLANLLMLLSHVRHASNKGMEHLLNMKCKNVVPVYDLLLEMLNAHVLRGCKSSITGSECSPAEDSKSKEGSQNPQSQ

`CC(=O)Nc1ccccc1`: the Potency entry in test [1], in test [3], in test [5], in [6], in [7] and in [8] was “inactive” each time. Further, the result in [2] and in test [4] was inactive.

As to `Nc1cc([N+](=O)[O-])ccc1O`, the Potency entry in test [1], in test [5] and in test [8] was “inactive” throughout. Moreover, the outcome in test [2] and in test [4] was inactive. The Potency is 48.6 µM (active) in test [3]; 48.6 µM (active) and 54.2 µM (active) in [7].

As for `O=C(OCCOCCOC(=O)c1ccccc1)c1ccccc1`, the Potency result in test [1], in [3], in [5], in test [7] and in test [8] was “inactive” in each case. Further, the compound was called inactive in [2] and in test [4].

As for `CCCCC(CC)COC(=O)C(C#N)=C(c1ccccc1)c1ccccc1` (stereo not given), the Potency result in test [1], in [3], in test [5], in [7] and in test [8] was “inactive” throughout. Moreover, the result in test [2] and in test [4] was inactive. Further, in test [6], the Potency was 19.3 µM (active).

With `O=c1[nH]c(=O)n([C@H]2C[C@H](O)[C@@H](CO)O2)cc1Br`, the Potency entry in test [1], in test [3], in test [5], in test [6], in test [7] and in [8] was “inactive” each time. Moreover, the compound was classed as inactive in [2] and in [4].

On to `CCc1cccc(C)c1N`, for which the Potency result in test [1], in test [3], in test [5], in test [7] and in test [8] was “inactive” each time. Also, the compound was called inactive in test [2] and in [4].

Take `O=C(Oc1ccccc1)c1ccccc1`: the Potency entry in [1], in [3], in test [5], in test [6], in test [7] and in test [8] was “inactive” in each case. Also, the outcome in test [2] and in test [4] was inactive.

Take `CCC(O)OCCCOC` (stereo not given): the Potency entry in [1], in test [5], in test [6], in test [7] and in test [8] was “inactive” in each case. In addition, the compound was classed as inactive in [2] and in test [4]. In test [3], the Potency was 22.2 µM (active) and inactive.

For `CCc1ccc(CCOc2ccc(CC3SC(=O)NC3=O)cc2)nc1` (stereo not given), the Potency entry in test [1], in test [3], in [5], in test [9], in [7] and in test [8] was “inactive” throughout. Also, the call in [2] and in [4] was inactive.

As to `CCCCCCCCC/C=C/CC1CC(=O)OC1=O` (stereo not given), the Potency entry in test [1], in [3], in test [5] and in test [7] was “inactive” each time. For the same compound, the compound was called inactive in test [2] and in test [4].

For `c1ccc2scnc2c1`, the Potency result in [1], in test [3], in test [5], in test [6], in test [7] and in test [8] was “inactive” throughout. Besides, the compound was called inactive in test [2] and in test [4].

Consider `Oc1cccc2ccccc12`, for which the Potency result in [1], in test [3], in test [7] and in test [8] was “inactive” in each case. Also, the compound was called inactive in test [2] and in [4]. For the same compound, the Potency in [5] was 6.28 µM (active) and 15.4 µM (active).

In the case of `CC(=O)CC(=O)Nc1ccccc1`, the Potency result in test [1], in [3], in test [5], in test [6], in test [7] and in test [8] was “inactive” each time. For the same compound, the compound was classed as inactive in [2] and in test [4].

With `Cc1occc(=O)c1O`, the Potency result in [1], in [3], in [5], in test [7] and in test [8] was “inactive” each time. Besides, the result in test [2] and in test [4] was inactive.

As to `CSCCC=O`, the Potency result in [1], in [3], in test [5], in [6], in test [7] and in test [8] was “inactive” throughout. Also, the compound was classed as inactive in test [2] and in test [4].

As to `O=C(O)c1ccc2c(c1)C(=O)OC2=O`, the Potency entry in [1], in test [3], in [5], in test [6], in test [7] and in [8] was “inactive” each time. Besides, the call in test [2] and in test [4] was inactive.

Consider `CN(C)CCOCCN(C)C`, for which the Potency result in test [1], in test [3], in test [5], in test [9], in [6] and in [7] was “inactive” each time. Further, in [8], the Potency entry was “inactive”. For the same compound, the compound was called inactive in test [2] and in test [4].

On to `c1ccc2c(c1)ccc1ccccc12`, for which the Potency result in test [1], in test [3], in test [5], in [7] and in test [8] was “inactive” throughout. Moreover, the outcome in test [2] and in test [4] was inactive.

In the case of `O=C(O)c1cc(O)c(O)c(O)c1`, the Potency result in [1] and in [8] was “inactive” throughout. Further, the compound was classed as inactive in [2] and in test [4]. Moreover, the Potency is 61.7 µM (active) and inactive in test [3]; 27.6 µM (active) and inactive in test [5]; 55 µM (active) and inactive in [7].

On to `CC(=O)c1ccccc1`, for which the Potency result in test [1], in test [3], in test [5], in [7] and in test [8] was “inactive” in each case. Moreover, the result in test [2] and in test [4] was inactive.

Take `O=C(O)CCCCCCCCCCC(=O)O`: in test [1], the Potency is 21.9 µM (active) and 21.7 µM (active). For the same compound, the result in test [2] and in test [4] was inactive. Also, the Potency result in test [3], in [5], in [7] and in test [8] was “inactive” throughout.

With `CCCCC(CC)COC(=O)CS` (stereo not given), the Potency entry in [1], in test [3], in test [5], in test [7] and in test [8] was “inactive” in each case. For the same compound, the compound was classed as inactive in test [2] and in [4].
